In all, about 5,500 compounds went through this assay and about 2,000 (36%) were called active. About 18% were inconclusive and are not listed. Rule as the data show it: active = normalized growth mostly below about 0.91 (no sharp cut-off); inconclusive = no clear call, values can overlap the other calls; inactive = mostly above about 0.92. The list shows a part of the results.
Assay: chemical genetic growth profiling, strain panel (AID 1159580);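 also: tested at 20 µM; growth read once vehicle control cultures reached saturation at 30 °C; 1 = growth at the plate median or of vehicle wells; lower values mean less growth of the strain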
Details: growth OD
[1] = S. cerevisiae deletion strains, locus YDR150W, strain NUM1, active compounds read low
[2] = S. cerevisiae deletion strains, locus YGR229C, strain SMI1, active compounds read low
[3] = S. cerevisiae deletion strains, locus YMR307W, strain GAS1, active compounds read low
[4] = S. cerevisiae deletion strains, locus YNL153C, strain GIM3, active compounds read low

Measured: normalized growth

CC(C)N(C(=O)SCC(Cl)=C(Cl)Cl)C(C)C
inactive: S. cerevisiae deletion strains, locus YAL013W, strain DEP1, active compounds read low 1.01 | S. cerevisiae deletion strains, locus YBR021W, strain FUR4, active compounds read low 1.01 | S. cerevisiae deletion strains, locus YBR229C, strain ROT2, active compounds read low 1.01 | S. cerevisiae deletion strains, locus YCL029C, strain bik1, active compounds read low 1.01 | S. cerevisiae deletion strains, locus YDL035C, strain GPR1, active compounds read low 1.01 | S. cerevisiae deletion strains, locus YDL074C, strain BRE1, active compounds read low 1.04 | S. cerevisiae deletion strains, locus YDL101C, strain DUN1, active compounds read low 1.02 | S. cerevisiae deletion strains, locus YDL134C, strain PPH21, active compounds read low 1.02 | S. cerevisiae deletion strains, locus YDL185W, strain tfp1, active compounds read low 0.999 | S. cerevisiae deletion strains, locus YDL192W, strain arf1, active compounds read low 0.998 | S. cerevisiae deletion strains, locus YDR101C, strain arx1, active compounds read low 0.998 | [1] 1.02 | S. cerevisiae deletion strains, locus YDR162C, strain NBP2, active compounds read low 1.02 | S. cerevisiae deletion strains, locus YDR318W, strain mcm21, active compounds read low 1 | S. cerevisiae deletion strains, locus YDR388W, active compounds read low 1 | S. cerevisiae deletion strains, locus YDR502C, strain sam2, active compounds read low 1 | S. cerevisiae deletion strains, locus YEL061C, strain CIN8, active compounds read low 1.01 | S. cerevisiae deletion strains, locus YER110C, active compounds read low 0.998 | S. cerevisiae deletion strains, locus YER155C, strain BEM2, active compounds read low 1.02 | S. cerevisiae deletion strains, locus YER167W, strain BCK2, active compounds read low 1.03 | S. cerevisiae deletion strains, locus YGL078C, strain dbp3, active compounds read low 0.996 | S. cerevisiae deletion strains, locus YGL086W, strain mad1, active compounds read low 1.01 | S. cerevisiae deletion strains, locus YGL248W, strain PDE1, active compounds read low 1.02 | S. cerevisiae deletion strains, locus YGR078C, strain PAC10, active compounds read low 1.02 | S. cerevisiae deletion strains, locus YGR135W, strain pre9, active compounds read low 0.995 | [2] 1.04 | S. cerevisiae deletion strains, locus YGR252W, strain gcn5, active compounds read low 0.945 | S. cerevisiae deletion strains, locus YHR030C, strain SLT2, active compounds read low 1.02 | S. cerevisiae deletion strains, locus YHR079C, strain IRE1 (second series), active compounds read low 1 | S. cerevisiae deletion strains, locus YHR094C, strain hxt1, active compounds read low 1.01 | S. cerevisiae deletion strains, locus YHR200W, strain rpn10, active compounds read low 1 | S. cerevisiae deletion strains, locus YIL066C, strain RNR3, active compounds read low 1.02 | S. cerevisiae deletion strains, locus YIL073C, strain SPO22, active compounds read low 1.04 | S. cerevisiae deletion strains, locus YIL125W, strain kgd1, active compounds read low 1 | S. cerevisiae deletion strains, locus YIR030C, strain dcg1, active compounds read low 1 | S. cerevisiae deletion strains, locus YJL095W, strain BCK1, active compounds read low 1.03 | S. cerevisiae deletion strains, locus YJL134W, strain LCB3, active compounds read low 1.02 | S. cerevisiae deletion strains, locus YJL168C, strain set2, active compounds read low 1 | S. cerevisiae deletion strains, locus YJL187C, strain SWE1 (second series), active compounds read low 1.01 | S. cerevisiae deletion strains, locus YJR043C, strain POL32, active compounds read low 1.01 | S. cerevisiae deletion strains, locus YJR075W, strain HOC1, active compounds read low 1.03 | S. cerevisiae deletion strains, locus YKL009W, strain mrt4, active compounds read low 1.01 | S. cerevisiae deletion strains, locus YKL068W, active compounds read low 1.01 | S. cerevisiae deletion strains, locus YKL085W, strain MDH1 (second series), active compounds read low 1.01 | S. cerevisiae deletion strains, locus YKL085W, strain MDH1, active compounds read low 1.01 | S. cerevisiae deletion strains, locus YKL190W, strain CNB1, active compounds read low 1.04 | S. cerevisiae deletion strains, locus YKR001C, strain vps1, active compounds read low 0.987 | S. cerevisiae deletion strains, locus YLR039C, strain RIC1, active compounds read low 0.9 | S. cerevisiae deletion strains, locus YLR058C, strain SHM2, active compounds read low 1.01 | S. cerevisiae deletion strains, locus YLR102C, strain apc9, active compounds read low 1.01 | S. cerevisiae deletion strains, locus YLR262C, strain YPT6, active compounds read low 0.977 | S. cerevisiae deletion strains, locus YLR268W, strain sec22, active compounds read low 0.981 | S. cerevisiae deletion strains, locus YLR330W, strain CHS5, active compounds read low 1.01 | S. cerevisiae deletion strains, locus YLR342W, strain FKS1 (second series), active compounds read low 1.02 | S. cerevisiae deletion strains, locus YLR371W, strain rom2, active compounds read low 1 | S. cerevisiae deletion strains, locus YLR418C, strain cdc73, active compounds read low 0.996 | S. cerevisiae deletion strains, locus YML016C, strain PPZ1, active compounds read low 1.02 | S. cerevisiae deletion strains, locus YML032C, strain rad52, active compounds read low 1 | S. cerevisiae deletion strains, locus YML124C, strain tub3, active compounds read low 1 | S. cerevisiae deletion strains, locus YMR078C, strain ctf18, active compounds read low 1.01 | S. cerevisiae deletion strains, locus YMR223W, strain ubp8, active compounds read low 0.998 | S. cerevisiae deletion strains, locus YMR263W, strain SAP30, active compounds read low 1.03 | [3] 1.01 | S. cerevisiae deletion strains, locus YNL067W, strain RPL9B, active compounds read low 1.02 | S. cerevisiae deletion strains, locus YNL128W, strain TEP1, active compounds read low 1.02 | [4] 1.01 | S. cerevisiae deletion strains, locus YNL233W, strain BNI4, active compounds read low 1.02 | S. cerevisiae deletion strains, locus YNL250W, strain rad50, active compounds read low 0.999 | S. cerevisiae deletion strains, locus YNL271C, strain bni1, active compounds read low 1 | S. cerevisiae deletion strains, locus YNL298W, strain CLA4, active compounds read low 0.986 | S. cerevisiae deletion strains, locus YNL307C, strain MCK1, active compounds read low 0.979 | S. cerevisiae deletion strains, locus YNL322C, strain KRE1, active compounds read low 1.01 | S. cerevisiae deletion strains, locus YNR052C, strain pop2, active compounds read low 1 | S. cerevisiae deletion strains, locus YOL006C, strain TOP1, active compounds read low 1.08 | S. cerevisiae deletion strains, locus YOL012C, strain htz1 0.763 | S. cerevisiae deletion strains, locus YOL147C, strain pex11, active compounds read low 1 | S. cerevisiae deletion strains, locus YOR061W, strain CKA2, active compounds read low 1.02 | S. cerevisiae deletion strains, locus YOR069W, strain VPS5, active compounds read low 1.02 | S. cerevisiae deletion strains, locus YOR136W, strain idh2, active compounds read low 0.996 | S. cerevisiae deletion strains, locus YOR144C, strain elg1, active compounds read low 1.01 | S. cerevisiae deletion strains, locus YOR184W, strain ser1, active compounds read low 0.99 | S. cerevisiae deletion strains, locus YOR316C, strain cot1, active compounds read low 1.01 | S. cerevisiae deletion strains, locus YPL055C, strain LGE1, active compounds read low 1.04 | S. cerevisiae deletion strains, locus YPL241C, strain CIN2, active compounds read low 1.02 | S. cerevisiae deletion strains, locus YPR119W, strain clb2, active compounds read low 1 | S. cerevisiae deletion strains, locus YPR141C, strain kar3, active compounds read low 1 | S. cerevisiae deletion strains, locus YPR163C, strain tif3, active compounds read low 0.998 | S. cerevisiae deletion strains, locus YPR167C, strain met16, active compounds read low 1.01 | S. cerevisiae deletion strains, strain wtn01, active compounds read low 0.998 | S. cerevisiae strains, strain wild type, active compounds read low 1.01

COc1cc2c(c(OC)c1OC)-c1ccc(OC)c(=O)cc1C(NC(C)=O)CC2 (stereo unspecified)
inactive: S. cerevisiae deletion strains, locus YAL040C, strain CLN3, active compounds read low 0.95 | [1] 1.03 | S. cerevisiae deletion strains, locus YDR363W, strain ESC2, active compounds read low 1 | S. cerevisiae deletion strains, locus YER002W, strain NOP16, active compounds read low 1.01 | [2] 1 | [3] 0.984 | [4] 1.06 | S. cerevisiae deletion strains, locus YNL175C, strain NOP13, active compounds read low 1.01 | S. cerevisiae deletion strains, locus YNL197C, strain WHI3, active compounds read low 1.01 | S. cerevisiae deletion strains, locus YNL224C, strain SQS1, active compounds read low 1 | S. cerevisiae deletion strains, locus YOR083W, strain WHI5 (second series), active compounds read low 1.02

Reference: PubChem BioAssay AID1159580 (chemical genetic matrix, 2015)
